Assay [1] can be described thus: binders of probe aFSTL3 on microarray, primary screen, stem cell growth factor project, biochemical, small-molecule microarray, fluorescence 635/667 (AID 1064).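 Note: measures binding of the biotinylated anti-FSTL3 antibody to printed compounds.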 The note with it: higher = more signal.
Assay [2] can be described thus: binders from COS7 lysate, DM2A8 probe, primary screen, torsin A project, cell lysate, small-molecule microarray, fluorescence 635/667 (AID 1065). The note with it: higher = more signal, COS7 lysate expressing mutant human TOR1A.
Assay [3] is described as follows: binders of probe aFGF2 on microarray, primary screen, stem cell growth factor project, biochemical, small-molecule microarray, fluorescence 635/667 (AID 1067).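 Note: measures binding of biotinylated aFGF2 protein to printed compounds on slides; z-score merges feature fluorescence and signal-to-noise across triplicate slides.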 The note with it: higher = more signal.
The nature of assay [4]: binders of probe aFGF10 on microarray, primary screen, stem cell growth factor project, biochemical, small-molecule microarray, fluorescence 635/667 (AID 1071).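 Note: score merges 667 nm spot intensity and signal to noise from triplicate slides.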 Conditions: higher = more signal.
Assay [5] deals with Neurogenic locus notch homolog protein 2 (Homo sapiens) (UniProt Q04721). Description: Notch2 binders on small-molecule microarrays, primary screen, biochemical, small-molecule microarray, 635 nm fluorescence, stem cell growth factors (AID 1073). Conditions: Notch2 binding, higher = more signal.
Chain of Neurogenic locus notch homolog protein 2 (Homo sapiens) (Q04721 whole entry, looked up, canonical isoform): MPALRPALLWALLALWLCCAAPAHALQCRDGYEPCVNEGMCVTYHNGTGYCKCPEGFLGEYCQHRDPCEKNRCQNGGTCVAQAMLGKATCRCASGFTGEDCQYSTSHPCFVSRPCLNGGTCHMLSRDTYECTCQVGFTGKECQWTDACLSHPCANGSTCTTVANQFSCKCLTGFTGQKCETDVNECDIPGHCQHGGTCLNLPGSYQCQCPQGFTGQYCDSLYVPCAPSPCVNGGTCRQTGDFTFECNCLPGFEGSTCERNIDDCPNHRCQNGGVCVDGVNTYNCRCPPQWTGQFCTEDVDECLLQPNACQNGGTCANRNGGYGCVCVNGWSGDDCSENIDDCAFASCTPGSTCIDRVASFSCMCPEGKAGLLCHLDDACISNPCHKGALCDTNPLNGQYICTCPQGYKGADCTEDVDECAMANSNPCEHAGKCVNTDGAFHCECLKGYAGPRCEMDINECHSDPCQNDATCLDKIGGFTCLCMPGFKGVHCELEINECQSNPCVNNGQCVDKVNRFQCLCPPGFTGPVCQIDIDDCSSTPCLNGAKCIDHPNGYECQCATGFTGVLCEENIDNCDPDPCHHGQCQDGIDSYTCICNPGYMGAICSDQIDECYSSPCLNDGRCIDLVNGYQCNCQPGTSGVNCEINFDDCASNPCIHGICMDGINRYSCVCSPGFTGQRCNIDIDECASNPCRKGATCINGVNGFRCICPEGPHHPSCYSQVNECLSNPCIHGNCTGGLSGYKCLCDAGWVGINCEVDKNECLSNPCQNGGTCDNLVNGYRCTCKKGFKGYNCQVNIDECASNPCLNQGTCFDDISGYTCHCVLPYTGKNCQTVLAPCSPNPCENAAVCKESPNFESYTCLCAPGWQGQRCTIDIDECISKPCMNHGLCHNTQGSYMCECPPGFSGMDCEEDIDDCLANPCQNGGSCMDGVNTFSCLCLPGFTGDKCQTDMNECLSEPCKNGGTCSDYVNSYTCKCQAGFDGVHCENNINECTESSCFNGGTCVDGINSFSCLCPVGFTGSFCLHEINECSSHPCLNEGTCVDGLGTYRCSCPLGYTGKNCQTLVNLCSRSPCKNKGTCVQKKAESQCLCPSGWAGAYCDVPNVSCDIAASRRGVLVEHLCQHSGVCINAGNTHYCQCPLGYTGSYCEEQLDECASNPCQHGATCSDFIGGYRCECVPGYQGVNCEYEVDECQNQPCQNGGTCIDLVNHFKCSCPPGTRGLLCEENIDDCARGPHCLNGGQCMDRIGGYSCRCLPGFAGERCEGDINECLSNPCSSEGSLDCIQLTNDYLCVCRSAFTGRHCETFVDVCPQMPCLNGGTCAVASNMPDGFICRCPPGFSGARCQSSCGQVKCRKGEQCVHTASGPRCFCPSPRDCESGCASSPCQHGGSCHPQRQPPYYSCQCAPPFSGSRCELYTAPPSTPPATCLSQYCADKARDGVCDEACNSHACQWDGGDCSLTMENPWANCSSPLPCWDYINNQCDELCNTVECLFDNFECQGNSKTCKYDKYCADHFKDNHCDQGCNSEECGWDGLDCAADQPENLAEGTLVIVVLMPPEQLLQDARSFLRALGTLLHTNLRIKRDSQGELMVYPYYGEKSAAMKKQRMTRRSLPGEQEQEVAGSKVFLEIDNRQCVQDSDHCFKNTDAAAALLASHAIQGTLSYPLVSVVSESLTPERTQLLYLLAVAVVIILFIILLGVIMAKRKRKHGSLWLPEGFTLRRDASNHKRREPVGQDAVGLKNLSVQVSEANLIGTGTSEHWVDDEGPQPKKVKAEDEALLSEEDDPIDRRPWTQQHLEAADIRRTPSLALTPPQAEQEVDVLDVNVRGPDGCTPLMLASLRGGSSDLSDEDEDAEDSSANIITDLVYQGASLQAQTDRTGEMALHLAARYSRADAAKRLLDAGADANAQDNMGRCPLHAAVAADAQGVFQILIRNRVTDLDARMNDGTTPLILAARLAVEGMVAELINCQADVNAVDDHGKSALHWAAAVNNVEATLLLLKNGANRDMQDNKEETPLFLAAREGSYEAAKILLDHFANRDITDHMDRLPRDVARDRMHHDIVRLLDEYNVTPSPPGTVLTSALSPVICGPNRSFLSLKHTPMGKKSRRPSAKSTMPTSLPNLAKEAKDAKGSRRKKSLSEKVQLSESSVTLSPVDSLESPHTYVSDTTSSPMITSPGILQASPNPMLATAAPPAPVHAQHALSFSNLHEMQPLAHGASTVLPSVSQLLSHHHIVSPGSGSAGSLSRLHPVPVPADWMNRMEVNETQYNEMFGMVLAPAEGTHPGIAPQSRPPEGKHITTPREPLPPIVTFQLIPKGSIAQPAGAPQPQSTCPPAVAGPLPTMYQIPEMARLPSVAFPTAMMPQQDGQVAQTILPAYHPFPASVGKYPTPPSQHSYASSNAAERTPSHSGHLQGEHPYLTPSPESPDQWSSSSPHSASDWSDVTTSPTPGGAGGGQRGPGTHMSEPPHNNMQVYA
In assay [6] the target is Pro-neuregulin-1, membrane-bound isoform (Homo sapiens) (UniProt Q02297). The assay can be described thus: NRG1 binders on small-molecule microarrays, primary screen, psychiatric disease protein project, biochemical, small-molecule microarray, fluorescence 635/667 (AID 1075).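 Note: score combines 667 nm spot fluorescence with signal to noise.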 The note with it: NRG1 binding, 635 nm fluorescence, higher = more signal.
Chain of Pro-neuregulin-1, membrane-bound isoform (Homo sapiens) (Q02297 whole entry, looked up, the tested form may be a part, canonical isoform): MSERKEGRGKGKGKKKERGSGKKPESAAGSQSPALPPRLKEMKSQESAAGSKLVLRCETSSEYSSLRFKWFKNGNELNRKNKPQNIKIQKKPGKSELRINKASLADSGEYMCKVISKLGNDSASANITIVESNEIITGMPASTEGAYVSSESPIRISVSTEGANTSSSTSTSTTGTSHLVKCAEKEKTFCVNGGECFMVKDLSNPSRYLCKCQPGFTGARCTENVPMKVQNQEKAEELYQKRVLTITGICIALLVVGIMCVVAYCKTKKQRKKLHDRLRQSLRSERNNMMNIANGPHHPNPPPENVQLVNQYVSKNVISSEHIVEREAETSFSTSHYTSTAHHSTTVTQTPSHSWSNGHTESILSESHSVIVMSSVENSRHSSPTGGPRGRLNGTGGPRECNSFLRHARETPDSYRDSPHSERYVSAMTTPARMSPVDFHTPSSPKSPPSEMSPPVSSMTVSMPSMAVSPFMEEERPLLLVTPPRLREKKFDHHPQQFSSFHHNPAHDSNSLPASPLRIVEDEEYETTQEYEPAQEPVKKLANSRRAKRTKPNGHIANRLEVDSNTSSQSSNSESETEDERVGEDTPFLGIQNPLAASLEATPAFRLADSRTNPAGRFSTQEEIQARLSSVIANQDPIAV
The subject of assay [7] is Neuregulin-1 EGF-like domain. The assay can be described thus: binders of neuregulin-1 EGF-like domain, primary screen, biochemical, small-molecule microarray, 635 nm fluorescence (AID 1081).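 Note: binding of the protein to compounds printed on small-molecule microarray slides.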 Conditions: small-molecule microarray binding, higher = more signal.
Assay [8] is described as follows: FRG1 promoter luciferase signal modulators, primary screen, FRG1 inhibition for FSHD, cell-based, C2C12 myotubes, firefly/Renilla luciferase, luminescence (AID 1084). Conditions: higher = more signal, called active from +8 up or from −8 down.
Assay [9] can be described thus: binders of probe aFST on microarray, primary screen, stem cell growth factor project, biochemical, small-molecule microarray, fluorescence 635/667 (AID 1086).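 Note: score merges 667 nm fluorescence with signal-to-noise of each printed compound spot.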 Conditions: higher = more signal.
Assay [10] is described as follows: binders of probe aHhip on microarray, primary screen, stem cell growth factor project, biochemical, small-molecule microarray, fluorescence 635/667 (AID 1087).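 Note: score merges spot fluorescence at 667nm with spot signal to noise ratio.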 The note with it: higher = more signal.
Assay [11] relates to PRMT1 (protein arginine N-methyltransferase 1). The assay can be described thus: PRMT1 binders on small-molecule microarrays, primary screen, biochemical, small-molecule microarray, 635 nm fluorescence (AID 1088).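 Note: binding of Prmt1 protein to compounds spotted on small-molecule microarray slides.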 The note with it: small-molecule microarray binding, higher = more signal.
A short description of assay [12]: yeast growth modulation, basal conditions, primary screen, YJM789 clinical isolate, OD600, 24 h (AID 1089).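 Note: growth of clinical yeast isolate S. cerevisiae YJM 789 seeded 1000 cells per well; test concentration not given here.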 Conditions: S. cerevisiae YJM789 growth, higher = more signal, called active from +8 up or from −8 down.
Assay [13] is described as follows: fission yeast growth modulation, primary screen, strain 972, OD600, 24 h, no modulator (AID 1090).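 Note: basal condition with compound alone and no growth modifier present; test concentration not given here.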 The note with it: S. pombe 972 growth, higher = more signal, called active from +8 up or from −8 down.
The nature of assay [14]: S. cerevisiae growth modulation with rapamycin, primary screen, strain BY4716, OD600, 96 h (AID 1091). Note: test concentration not given here. The note with it: higher = more signal, called active from +8 up or from −8 down.
In assay [15] the target is Torsin-1A-interacting protein 2 (Homo sapiens) (UniProt Q8NFQ8). Description: LULL1 binders on small-molecule microarray, primary screen, cell lysate, human LULL1 lysate, 635/667 nm fluorescence (AID 1092).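 Note: probe is lysate of COS7 cells overexpressing human LULL1; score merges per-feature 667 nm fluorescence with signal-to-noise.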 The note with it: hLULL1 lysate binding, 635 nm fluorescence, higher = more signal.
Chain of Torsin-1A-interacting protein 2 (Homo sapiens) (Q8NFQ8 whole entry, looked up): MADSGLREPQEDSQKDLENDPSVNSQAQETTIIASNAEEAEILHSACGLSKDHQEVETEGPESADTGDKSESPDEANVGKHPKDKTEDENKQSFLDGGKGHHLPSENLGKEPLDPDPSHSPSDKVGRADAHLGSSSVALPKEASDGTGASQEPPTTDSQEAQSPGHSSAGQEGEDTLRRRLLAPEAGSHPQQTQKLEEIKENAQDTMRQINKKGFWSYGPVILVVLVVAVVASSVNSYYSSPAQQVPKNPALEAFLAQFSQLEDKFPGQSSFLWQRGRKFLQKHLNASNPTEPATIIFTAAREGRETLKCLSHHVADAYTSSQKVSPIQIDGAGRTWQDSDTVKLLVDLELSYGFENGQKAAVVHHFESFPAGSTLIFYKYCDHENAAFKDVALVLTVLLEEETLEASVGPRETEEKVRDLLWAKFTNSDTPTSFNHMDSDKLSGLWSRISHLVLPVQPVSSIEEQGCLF
A short description of assay [16]: E. coli growth modulation, two-sided OD650, primary screen, E. coli filamentation project, strain DRC41, 24 h (AID 1093).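 Note: MC1000 strain lacking acrAB efflux and sulA so SOS filamentation is blocked; test concentration not given here.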 The note with it: OD650, 24 h, higher = more signal, called active from +8 up or from −8 down.
Assay [17] in a line: small-molecule microarray binders of probe aLefty2, primary screen, biochemical, biotinylated probe, 635/667 nm fluorescence (AID 1094).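 Note: score merges spot fluorescence near 667 nm with spot signal-to-noise ratio.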 Conditions: higher = more signal.
For assay [18], the system named is Noggin (protein binding on small-molecule microarray). The assay can be described thus: Noggin binders on small-molecule microarray, primary screen, biochemical, 635/667 nm fluorescence (AID 1095).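 Note: score merges 667 nm feature fluorescence with signal to noise over triplicate slides.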 The note with it: 635 nm fluorescence, higher = more signal.
In assay [19] the target is Neurogenic locus notch homolog protein 3 (Homo sapiens) (UniProt Q9UM47). Description: NOTCH3 binders on small-molecule microarray, primary screen, biochemical, 635/667 nm fluorescence (AID 1096). The note with it: NOTCH3 binding, 635 nm fluorescence, higher = more signal.
Assay [20] is described as follows: small-molecule microarray binders of probe aEGFR, primary screen, biochemical, biotinylated probe, 635/667 nm fluorescence (AID 1097).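 Note: probe is a biotinylated anti-EGFR antibody binding compounds printed on slides; score combines fluorescence near 667 nm and signal to noise of each spot.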 The note with it: higher = more signal.

The source made the active and inactive calls.

Take `COc1ccc(COC(=O)NN=C2C[C@@H](O)[C@@H](O)[C@@H]3[C@@H]4C(=O)N(C(C)(C)C)C(=O)[C@@H]4CC[C@@H]23)cc1`: the composite z-score was -0.31 in [1]; 1.1 in assay [2]; -0.0243 in assay [3]; 0.568 in [4]; 1.14 in assay [5]; 0.173 in [6]. Moreover, the composite z-score in [7] is 0.644; in assay [9], 0.413; in assay [10], -0.204; in assay [11] it was 1.16; in [15], 0.515; in assay [17] it was -0.005. Also, the results for the composite z-score in assay [18], in [19] and in assay [20] were 0.0364, 1.02 and -0.03, respectively. In addition, the z-score was 1.24 (inactive) in assay [8]; -1.26 (inactive) in assay [12]; -0.573 (inactive) in assay [13]; -0.731 (inactive) in [14]; 1.09 (inactive) in [16].
`C#CCCCON=C1C[C@@H](O)[C@@H](O)[C@@H]2[C@@H]3C(=O)N([C@@H](C)c4ccccc4)C(=O)[C@@H]3CC[C@@H]12`: the composite z-score in assay [1] was -0.0065; in [2] it was -0.318; in assay [3], -0.17; in assay [4], -0.46; in assay [5], -0.351; in assay [6], -0.191. The composite z-score in assay [7] was -0.934; in [9], -0.069; in assay [10] it was -0.267; in [11] it was -0.0587; in assay [15], -0.148; in assay [17] it was -0.161. Moreover, the composite z-score in assay [18] is -0.225; in [19], -0.746; in assay [20], -0.1. Further, the z-score in [8] is 0.0665 (inactive); in assay [12], 0.837 (inactive); in assay [13], 1.4 (inactive); in assay [14], 1.26 (inactive); in [16], 0.761 (inactive).
Regarding `CO[C@@H]1COC(=O)[C@H](CCSC)NC(=O)CC=C[C@@H](C)COC(=O)[C@@H]2CCCN2C(=O)CC=C[C@H]1C`, the composite z-score is -0.313 in [1]; 2.62 in [2]; -0.0659 in assay [3]; 0.571 in [4]; 0.84 in assay [5]; -0.483 in assay [6]. In addition, the composite z-score in [7] was 0.926; in assay [9] it was 0.16; in assay [10], -0.0618; in assay [11] it was 0.888; in assay [15], -0.389; in assay [17] it was -0.261. The composite z-score was 0.862 in [18], 0.468 in assay [19] and -0.0675 in assay [20]. In addition, the z-score in [8] was -0.813 (inactive); in assay [12], -0.0153 (inactive); in [13], -1.33 (inactive); in [14], -0.495 (inactive); in assay [16] it was -0.135 (inactive).
Turning to `O=C1CCCC=C1C(O)COCc1ccccc1` (stereo not given), the composite z-score in assay [1] is -0.356; in [2], 0.217; in [3] it was -0.214; in [4], 0.225; in assay [5], -0.263; in assay [6], -0.179. Also, the composite z-score in assay [7] was 0.332; in assay [9] it was -0.302; in [10] it was -0.194; in [11], -0.544; in [15], -0.395; in [17], -0.212. Also, the composite z-score in [18] was 0.022; in assay [19] it was -0.256; in assay [20] it was -0.142. Besides, the z-score in assay [8] was 0.91 (inactive); in assay [12] it was 0.249 (inactive); in [13], -0.233 (inactive); in assay [14], 0.456 (inactive); in [16] it was 0.202 (inactive).
For `CCOC(=O)[C@H](CC(C)C)NC(=O)CCC1CC(OC(=O)NCCc2ccc(F)cc2)CC2(CCCC(COC(=O)NCc3cccc(C(F)(F)F)c3)O2)O1` (stereo not given in full), the composite z-score is -0.17 in assay [1]; 0.13 in assay [2]; -0.0924 in assay [3]; 0.983 in assay [4]; 1.14 in [5]; 0.806 in assay [6]. Moreover, the composite z-score in assay [7] is 1.16; in [9], -0.0518; in assay [10], -0.0102; in assay [11], 1.49; in [15], 1.6; in [17] it was -0.103. The composite z-score was found to be 0.584 in [18], 0.722 in [19] and 0.0199 in assay [20]. For the same compound, the z-score in [8] is -0.0179 (inactive); in [12], 0.643 (inactive); in [13], 0.58 (inactive); in [14], 0.603 (inactive); in assay [16], 1.05 (inactive).

The record behind these values is PubChem BioAssay.
